Screening results as filed in PubChem.
Compounds with a hit are over-represented: about 1.2% of the library has one in this group of screens.
VCAM1 TNFa inh: reduces TNF alpha induced VCAM1 expression in HUVEC; HUVEC TNFa-induced VCAM-1 immunofluorescence, high-content imaging; inhibition, % at 2 µM; 95,000 compounds, 0.48% hits;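 active = inhibition above the batch mean plus 3 SD, with images confirmed as a hit by eye, cut at about 37% in these data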;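 note: 0% = TNF-stimulated DMSO wells and 100% = unstimulated control wells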
E-sel TNF inh: blocks E-selectin expression induced by TNF alpha; HUVEC TNFa-induced E-selectin immunofluorescence, high content; inhibition, % at 2 µM; 120,000 compounds, 0.71% hits;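 active = inhibition above the batch mean plus 3 SD, and confirmed as a hit on visual image review, cut at about 43% in these data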;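 note: 0% = TNF-stimulated DMSO wells and 100% = unstimulated control wells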
TNFa cytotox: HUVEC cytotoxicity counter-screen, TNF alpha stimulated; HUVEC TNFalpha-stimulated, Hoechst cell count, imaging; cell count reduction, % at 2 µM; 93,000 compounds, 0.17% hits; AID 848;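 active = cell count reduction exceeding the screen mean by over 5 SD, scaled to untreated wells per plate, cut at about 78% in these data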;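 note: cells counted after 24 h of TNF alpha exposure following the 1 h pretreatment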
cytoskel mod: cytoskeleton assembly modification | 91,000 compounds, 0.18% hits | inhibition, % at 2 µM | HUVEC TNFa F-actin phalloidin imaging, high content | AID 836;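 active = inhibition above the batch mean plus 3 SD and confirmed as a hit by visual image inspection, cut at about 30% in these data, passing the limit was not always enough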
Starred values were filed as active, the others as inactive; x = no result given.

SMILES	VCAM1 TNFa inh	E-sel TNF inh	TNFa cytotox	cytoskel mod
OCCCCCNc1ncnc2ccccc12	2	-8	-14	7
CCOC(=O)c1c(NC(=O)Nc2ccc(Cl)cc2)sc(C)c1C	18	-34	-42	18
C=CCc1cccc(C2Nc3ccccc3C(=O)N2O)c1O (stereo unspecified)	-1	62*	-20	-28
CC(C)(C)OC(=O)NNC(=O)NC12CC3CC(CC(C3)C1)C2	x	66*	x	x
O=C(/C=C/c1cccc([N+](=O)[O-])c1)n1cnc2ccccc21	x	99*	x	x
Cc1nccn1-c1ccc(C(F)(F)F)cc1NC=O	-4	3	-5	73*
CCS(=O)(=O)N1CCC(C(=O)NC2CCCCC2)CC1	0	10	-20	31*
CC1=Nc2ccccc2/C1=C/c1c(N)n2c(S(=O)(=O)C(C)C)nsc2nc1=O	x	-16	x	x
Cc1cc(-n2c(C)cc(C(=O)CN3C(=O)NC4(CCCCC4)C3=O)c2C)no1	-46	11	90*	0
COc1ccc(OC)c2sc(NC(=O)CCS(=O)(=O)c3ccccc3)nc12	50*	93*	4	7
CCc1ccc2c(c1)C(c1ccc([N+](=O)[O-])cc1)=NNC(c1ccc(F)cc1)=N2	2	-7	20	3
CCCC(CCC)C(=O)NNc1cc(=O)c2c(=O)n(C)c(=O)n(C)c2[nH]1	11	100*	6	-14
Cc1ccccc1-c1cc(-c2ccccc2O)on1	47*	2	2	-30
CCC(=O)NCc1nc2ccccc2n1Cc1ccccc1F	-3	65*	-4	-39
COc1cccc(OC)c1NC(=O)CN1CCC(NC(=O)c2cccc(F)c2)CC1	100*	23	92*	70*
O=C(Cn1cncn1)NCc1ccccc1Br	-1	-21	-17	24
CCCCC(=O)NCCNc1nc2c(c(=O)n(C)c(=O)n2C)n1Cc1ccccc1	37	-12	19	-5
CCN1CCC2(CC1)C(C#N)=C(N)Oc1c2sc2nc(C)cc(C)c12	84*	15	69	-61
O=C1CC(N(Cc2cccs2)C(=O)Nc2ccccc2)C(=O)N1c1ccc(Cl)cc1 (stereo unspecified)	x	70*	x	x
Nc1ccc(C(=O)OCC(=O)NC2CC2)cc1[N+](=O)[O-]	x	-17	x	x
O=C(Nc1ccc(S(=O)(=O)N2CCc3ccccc32)cc1)c1ccco1	13	5	-2	-10
Cc1ccccc1NC1=C/C(=N\S(=O)(=O)c2cccs2)c2ccccc2C1=O	86*	76*	32	-2
CCc1ccc(C(=O)Nc2nnn(CC)n2)cc1	-1	0	-2	0
O=C(O)C1C2C=CC(O2)C1C(=O)Nc1ccc(S(=O)(=O)N2CCc3ccccc32)cc1 (stereo unspecified)	14	12	0	2
COc1ccccc1C1CC(c2ccc(Cl)cc2)Nc2nc(N)nn21 (stereo unspecified)	-5	x	9	-16
SMILES	VCAM1 TNFa inh	E-sel TNF inh	TNFa cytotox	cytoskel mod
Cc1ccc(-c2ccc(=O)n(CC(=O)NCc3ccco3)n2)cc1	6	-17	-22	57
CCCC(=O)C1=C(O)C(C(=O)OC)C(C)(C)CC1=Nc1ccc(N)cc1 (stereo unspecified)	16	59*	-30	-18
O=S(=O)(NCC(c1ccco1)N1CCN(c2ccccc2)CC1)c1ccc(F)cc1 (stereo unspecified)	x	69*	x	x
O=C(Nc1ccccc1)c1nnsc1S(=O)c1ccc(Cl)cc1 (stereo unspecified)	43*	80*	4	25
COc1ccc(CCNC(=O)CSc2nnnn2Cc2ccc3c(c2)OCO3)cc1OC	-45	3	-4	2
CCN(CC)C(=O)CCSc1nnc(-c2ccco2)o1	x	-6	x	x
COc1ccc(S(=O)(=O)N2CCCC2C(=O)Nc2ccc(C)cc2)cc1 (stereo unspecified)	97*	-9	6	1
CCOC(=O)c1cc(C#N)c(SCC(=O)O)[nH]c1=O	x	-23	x	x
CCC(C)(C)NC(=O)c1ccc(S(=O)(=O)N(C)c2ccccc2OC)cc1	-7	0	5	-7
COc1ccc(CNC(=O)c2ccc(CNc3c(NC4CCCCC4)c(=O)c3=O)cc2)cc1	x	-22	x	x
O=C(COC(=O)CCc1ccc(S(=O)(=O)N2CCCCC2)cc1)Nc1ccc2c(c1)OCO2	x	-17	x	x
O=C1/C(=C/c2cccs2)SC(=S)N1c1ccccc1	-2	56*	-9	-2
COCCNC(=O)c1ccccc1NC(=O)c1cccc([N+](=O)[O-])c1C	x	60*	x	x
O=C1c2cccc(OCC(=O)N3CCCc4ccccc43)c2CCN1Cc1ccccc1	x	56	x	x
Cc1ccc(C)c(N(CC(=O)NCCSCc2ccco2)S(C)(=O)=O)c1	-7	63*	-20	18
CC(C)CN(C(=O)COC(=O)CCc1c[nH]c2ccccc12)C1CCS(=O)(=O)C1 (stereo unspecified)	29	-22	71	39*
CCC(CC)C(=O)Nc1cccc(C(=O)Nc2ccc3c(c2)OCO3)c1	15	14	-25	14
O=C(Oc1nsnc1N1CCOCC1)N1CCOCC1	14	77*	-9	-3
CCN(CC)S(=O)(=O)c1ccc2oc(C(=O)O)c(C)c2c1	5	17	-10	23
CN(C)c1ccc(C(=O)c2ccc(O)cc2O)cc1	22	-6	-4	-13
O=C(C1CCCO1)N1CCN(c2c3c(nc4cc(-c5ccc(F)cc5)nn24)CCC3)CC1 (stereo unspecified)	-1	65*	4	30
COC(=O)C1=C(N)Oc2cc(C)[nH]c(=O)c2C1c1cc(OC)c(OC)c(OC)c1 (stereo unspecified)	-12	-10	2	-8
Cc1cc(NC(=O)CSc2nc(-c3ccco3)cc(C(F)(F)F)n2)no1	53*	-2	46	-10
Cc1ccc2[nH]c(-c3ccccc3)cc(=O)c2c1	64*	x	37	-106
CCOc1cccc(C(=O)Nc2nc(-c3ccc(S(=O)(=O)N4CCOCC4)cc3)cs2)c1	-22	0	-5	-17
SMILES	VCAM1 TNFa inh	E-sel TNF inh	TNFa cytotox	cytoskel mod
O=C(OCC(=O)N1CCCC1)c1ccc(S(=O)(=O)Nc2ccccc2)cc1	x	-44	x	x
CCNCC(O)COCC(O)CNCC (stereo unspecified)	62*	-12	78	10
COc1ccc(CC(=O)N2CCN=C2SC)cc1	3	6	-31	5
O=c1c(N=Nc2ccc(O)cc2)c(-c2ccccc2)[nH]n1-c1ccc([N+](=O)[O-])cc1	x	-29	x	x
Cc1c(C(=O)OCC(C)C)[nH]c2c1C(=O)CC(c1ccco1)C2 (stereo unspecified)	67*	x	64	21
COc1cc(CN2CCN(c3ccc(C)cc3)CC2)cc([N+](=O)[O-])c1O	9	100*	-7	5
CCn1c(=O)c(C(=O)CN(C)Cc2cccc(OC)c2OC)c(N)n(Cc2ccccc2)c1=O	-10	-30	3	-15
O=C(Oc1nsnc1N1CCOCC1)N1CCCCC1	5	29	-9	-1
CCOc1cc(CNc2ccc3c(c2)OCCO3)cc(Br)c1OC	43	-34	37	39*
O=C1NCC(COc2cccc3ccccc23)O1 (stereo unspecified)	x	21	x	x
O=C(NCCO)C(c1ccccc1)c1ccccc1	91*	x	90*	-26
CCOC(=O)N1CCN(C(=O)C2CCN(S(=O)(=O)c3cc(OC)ccc3OC)CC2)CC1	x	72*	x	x
Cc1ccc(S(=O)(=O)N/N=C/c2ccccc2O)cc1[N+](=O)[O-]	x	-45	x	x
Cc1ccc2c(c1)c1nnc(SCC(=O)N3CCCc4ccccc43)nc1n2CC(=O)O	x	9	x	x
N#CC1=C(N)Oc2cc(N)ccc2C1c1cccnc1 (stereo unspecified)	x	-1	x	x
CCc1cccc(CC)c1NC(=O)COC(=O)c1cccc(-c2ccc(OC(C)=O)cc2)c1	x	74*	x	x
